assay: compounds binding Alexa647 anti-His antibody – biochemical, small-molecule microarray, 635 nm fluorescence, artefact control for SMM control protein annotation, primary screen (AID 1128); conditions: higher = more signal;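 note: score merges feature fluorescence with signal-to-noise for each printed compound spot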

Compared with COCCOC(=O)N1C(=O)[C@@]2(c3cc(C#CCC(C(=O)OC)C(=O)OC)ccc31)[C@H](c1ccccc1OCCO)N1[C@H](c3ccccc3)[C@H](c3ccccc3)OC(=O)[C@H]1[C@@H]2C(=O)N1CCN(c2ncccn2)CC1, COCCOC(=O)N1C(=O)[C@@]2(c3cc(C#CC4(O)CCCCCC4)ccc31)[C@H](c1ccc(OCCO)cc1)N1[C@H](c3ccccc3)[C@H](c3ccccc3)OC(=O)[C@H]1[C@@H]2C(=O)N1CCN(c2ncccn2)CC1 is higher in composite z-score: 0.762 for the first, 1.39 for the second.

Going from C=CCC(OC(C)=O)[C@@H]1[C@@H](N(Cc2ccc(-c3ccccc3)cc2)C(=O)c2cccc3ccccc23)c2cc(OCCCO)ccc2N1C(=O)c1ccc(-c2ccccc2)cc1 (stereo not given in full) to C=CCC(OC(C)=O)[C@@H]1[C@@H](N(Cc2ccc(-c3ccccc3)cc2)C(=O)c2ccc(-c3ccccc3)cc2)c2cc(OCCCO)ccc2N1C(=O)Cc1ccc2ccccc2c1 (stereo not given in full), the composite z-score rises from -0.722 to 1.13.

Going from O=C(NCCO)C1=C[C@H](Oc2ccccc2I)[C@@H](O)[C@H](N(Cc2ccco2)C(=O)Cc2ccccc2)C1 to CC(C)CNC(=O)[C@@]1(Cc2ccccc2I)c2ccccc2C(=O)N(C2CCCCC2)[C@H]1c1ccc(CO)cc1, the composite z-score rises from -0.169 to 1.57.

First: C#C[C@H](O[Si](C#Cc1ccc(Oc2ccccc2)cc1)(C(C)C)C(C)C)c1ccccc1
Second: [N-]=[N+]=Nc1ccccc1[C@@H]1OC(c2ccc(OCCCO)cc2)=N[C@]1(CCS(=O)(=O)c1ccccc1)C(N)=O
The composite z-score of the first is lower: -0.179 for the first, 0.712 for the second.

Going from CC1CC/C=C\[C@H]2OC34C=CCN(Cc5ccccc5)C(=O)[C@H]3N(CCCO)C(=O)[C@@H]4C2C(=O)O1 (stereo not given in full) to CCCCCN1CC=CC23O[C@@H]4/C=C\CCC(C)OC(=O)C4[C@H]2C(=O)N(C(C)CO)[C@@H]3C1=O (stereo not given in full), the composite z-score falls from 0.522 to -0.361.

Compared with CCOC(=O)C[C@H]1[C@H](OC(=O)c2ccc(C(=O)c3ccccc3)cc2)[C@@H](NC(=O)c2ccccc2)c2cc(OCCCO)ccc2N1C(=O)Cc1ccc(OC)cc1, C=CCC(OC(C)=O)[C@@H]1[C@@H](N(Cc2ccc(-c3ccccc3)cc2)C(=O)Cc2ccc(OC)cc2)c2cc(OCCCO)ccc2N1C(=O)Cc1ccc2ccccc2c1 (stereo not given in full) is higher in composite z-score: -0.239 for the first, -0.142 for the second.

Compared with Cc1ccc(S[C@]2(C(=O)NCCCN(C)C)CC(=O)N(Cc3ccccc3C(F)(F)F)[C@@H]2c2ccc(CO)cc2)cc1, Cc1ccc(S[C@]2(C(=O)NCCCN(C)C)CC(=O)N(Cc3cc(C(F)(F)F)cc(C(F)(F)F)c3)[C@@H]2c2ccc(CO)cc2)cc1 is higher in composite z-score: -1.09 for the first, -0.237 for the second.

First: C=CC[C@]1(C(=O)NCCCOC)N=C(c2ccc(OCCCO)cc2)O[C@H]1c1ccccc1CN=[N+]=[N-]
Second: [N-]=[N+]=Nc1ccccc1[C@@H]1OC(c2ccc(OCCCO)cc2)=N[C@]1(Cc1ccccc1)C(=O)N1CCOCC1
The composite z-score of the first is higher: 2.44 for the first, 2.31 for the second.

First: CCCC[C@H]1OB(O)C[C@H]2C1=C(COC)Cn1c(=O)n(-c3ccccc3)c(=O)n12
Second: COCCCNC(=O)[C@@]1(C)c2ccccc2C(=O)N(C(C)C)[C@H]1c1ccc(CO)cc1
The composite z-score of the first is lower: -0.152 for the first, 1.42 for the second.

Going from COc1ccc(/C=C/C=O)cc1 to COC(=O)[C@@]1(Cc2ccc(OC)cc2)[C@@H]2C(=CC(=O)[C@H]2CC(=O)C(=O)N2CCCC2)CN1C(=O)c1ccccc1, the composite z-score rises from 0.0874 to 1.47.

Going from NC(=O)NCC#Cc1ccc2c(c1)[C@]1(C(=O)N2)[C@H](c2ccccc2OCCO)N2[C@H](c3ccccc3)[C@H](c3ccccc3)OC(=O)[C@H]2[C@@H]1C(=O)Nc1nc2ccccc2s1 to NC(=O)NCC#Cc1ccc2c(c1)[C@]1(C(=O)N2)[C@H](C(=O)Nc2nc3ccccc3s2)[C@H]2C(=O)O[C@H](c3ccccc3)[C@H](c3ccccc3)N2[C@@H]1c1ccccc1OCCO, the composite z-score rises from 0.111 to 0.678.

Going from Cc1ccc(N2C(=O)c3ccccc3[C@@H](C(=O)NC3CC3)[C@@H]2c2ccc(CO)cc2)nc1 to COc1ccc(C(=O)Nc2ccc(CN3C(=O)[C@]4(O[C@H](CCO)[C@@H]([Si](C)(C)c5ccc(OC)cc5)[C@@H]4C)c4ccccc43)cc2)cc1, the composite z-score falls from 0.442 to 0.215.

Going from C=C(COC)/C(=C/C[C@@H](OC(=O)c1ccncc1)c1ccc(CO)o1)c1cc(C(=O)OC)ccc1OC to CO[C@H]1O[C@H](CO)[C@@H](OC(=O)Nc2cccc(F)c2)[C@H](OC(=O)Nc2ccccc2)[C@@H]1OC(=O)Nc1ccccc1, the composite z-score rises from 0.68 to 1.16.

Going from COc1cc2c(cc1OC)CN(C(=O)[C@@H]1[C@H]3C(=O)O[C@H](c4ccccc4)[C@H](c4ccccc4)N3[C@H](c3ccc(O)cc3)[C@@]13C(=O)Nc1ccccc13)CC2 to COc1ccc(C#Cc2ccc3c(c2)[C@]2(C(=O)N3)[C@H](C(=O)NC[C@H](O)c3ccccc3)[C@H]3C(=O)O[C@H](c4ccccc4)[C@H](c4ccccc4)N3[C@@H]2c2ccc(O)cc2)cc1, the composite z-score rises from 0.948 to 2.71.

Compared with COC(=O)[C@@]1(Cc2ccc(F)cc2)[C@H]2c3cc(C(=O)N4CCCC4)n(CCCNc4ncc(C(F)(F)F)cc4Cl)c3C[C@H]2CN1C(=O)c1ccccc1, COC(=O)[C@@]1(Cc2ccc(OC)cc2)[C@H]2c3cc(C(=O)N4CCCC4)n(Cc4ccc(C)c(F)c4F)c3C[C@H]2CN1C(=O)c1ccccc1 is lower in composite z-score: 2.47 for the first, 1.39 for the second.

Going from CC1(C)C2C=C(C(O)C3C=CC4C(=O)NC(=O)C4N3Nc3ccc(Cl)cc3Cl)C[C@@H]1C2 (stereo not given in full) to CN1C(=O)C2C=CC(C(O)c3ccco3)N(Nc3ccccc3)C2C1=O (stereo not given), the composite z-score rises from 1.26 to 1.72.

Going from COc1ccc(C(O)C2C=CC3C(=O)N(Cc4ccccc4)C(=O)C3N2n2cnnc2)cc1OCc1ccccc1 (stereo not given) to COc1ccc(C#Cc2ccc3c(c2)[C@]2(C(=O)N3)[C@H](c3ccccc3OCCO)N3[C@H](c4ccccc4)[C@H](c4ccccc4)OC(=O)[C@H]3[C@@H]2C(=O)Nc2nc3ccccc3s2)cc1, the composite z-score rises from -0.259 to 1.5.

In the case of CC(=O)NCCCC[C@@H]1NC(=O)[C@H]2C[C@@H](C(=O)NCCCCCCNC(=O)CS)[C@@H](c3ccc(O)cc3)N2C1=O, the composite z-score was 2.48.
